# PubChem BioAssay (NCATS)
# Calls of active or inactive are those of the source. Calls follow the shape of the dose curve; as a rule, active = well fitted curve in the direction sought with a large enough effect; inconclusive = small, poorly fitted or top-dose-only effect, or another doubt; inactive = no such curve, though single readings can be large; an effect the other way counts as inactive or inconclusive.
# Molecular target: Alpha-galactosidase (Coffea arabica) (UniProt Q42656)
# Assay: Counterscreen for Glucocerebrosidase Inhibitors: qHTS Assay for Coffee Bean alpha-Galactosidase at pH 4.5 (AID 957);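 also: plate controls were enzyme alone for no effect and no enzyme for full effect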
# Details: purified coffee bean alpha-galactosidase, fluorogenic substrate; series mostly up to 76.9 µM; activity change, negative = inhibition: at the top concentration
# How it was run: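 AC50 values derive from Hill-equation modeling of concentration-response data, normalized to no-enzyme and full-activity controls. The pH 4.5 citrate assay used 2 nM coffee bean enzyme and 80 uM fluorogenic substrate for 20 min.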
# Sequence of Alpha-galactosidase (Coffea arabica) (Q42656 whole entry, looked up): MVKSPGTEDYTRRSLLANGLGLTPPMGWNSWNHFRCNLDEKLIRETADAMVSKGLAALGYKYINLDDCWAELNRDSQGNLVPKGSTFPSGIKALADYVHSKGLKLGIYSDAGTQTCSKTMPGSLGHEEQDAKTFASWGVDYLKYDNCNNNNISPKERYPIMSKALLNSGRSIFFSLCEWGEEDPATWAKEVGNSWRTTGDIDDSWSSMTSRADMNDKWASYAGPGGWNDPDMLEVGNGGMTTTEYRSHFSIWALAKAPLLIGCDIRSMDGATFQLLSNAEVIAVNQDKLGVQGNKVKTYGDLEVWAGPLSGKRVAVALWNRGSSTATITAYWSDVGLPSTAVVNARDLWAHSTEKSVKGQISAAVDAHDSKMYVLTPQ
SMILES,"activity change, negative = inhibition",outcome
O=C(O)C[C@@H]1CCCc2ccccc2[C@H]1O,1.85% (inactive),–
CO[C@]1(C2=NCCN2)COc2ccccc2O1,0.665% (inactive),–
CCCCCCCCCCCCCCCCCCNC(=O)OC[C@@H](COP(=O)([O-])OCC[n+]1ccsc1)OC,-0.355% (inactive),–
NC[C@](O)(CS(=O)(=O)O)c1ccc(Cl)cc1,-0.645% (inactive),–
CN(C)CCCO[C@H]1[C@H]([C@H](O)CO)O[C@H]2OC(C)(C)O[C@@H]21,1.07% (inactive),–
Fc1ccc(C(c2ccc(F)cc2)N2CCN(C/C=C\c3ccccc3)CC2)cc1,-9.1% (inactive),–
CCCCC#Cc1nc(N)c2ncn([C@@H]3O[C@@H](C(=O)NCC)[C@H](O)[C@@H]3O)c2n1,-1.71% (inactive),–
N[C@H](CCCP(=O)(O)O)C(=O)O,-1.15% (inactive),–
Cc1c(C)c2c(c(C)c1O)CC[C@@](C)(CN1CCN(c3cc(N4CCCC4)nc(N4CCCC4)n3)CC1)O2,-6.86% (inactive),–
Cc1ccccc1CNc1ncnc2c1ncn2[C@@H]1O[C@@H](CO)[C@H](O)[C@@H]1O,-1.16% (inactive),–
C[C@@H]1C(=O)N(C)C(=O)c2nc[nH]c21,-1.88% (inactive),–
COc1ccccc1N1CCN(CCCCNS(=O)(=O)c2cccc3c(N(C)C)cccc23)CC1,-6.9% (inactive),–
Nc1nc2c(nc(Br)n2[C@@H]2O[C@H]3COP(=O)(O)O[C@@H]3[C@H]2O)c(=O)[nH]1,-1.33% (inactive),–
CO/N=C(\C(=O)N[C@@H]1C(=O)N2C(C(=O)O)=C(CSc3nc(=O)c(O)nn3C)CS[C@@H]12)c1csc(N)n1,5.14% (inactive),–
CN(C)C(=O)/N=N\C(=O)N(C)C,-0.0521% (inactive),–
c1ccc2c(c1)CCC[C@H]2C1=NCCN1,-0.0753% (inactive),–
O=S(=O)(NCCNC/C=C\c1ccc(Br)cc1)c1cccc2cnccc12,1.51% (inactive),–
CC(C)NC[C@H](O)c1ccc(NS(C)(=O)=O)cc1,-1.13% (inactive),–
CCn1cc(C(=O)O)c(=O)c2cc(F)c(N3CCN[C@@H](C)C3)c(F)c21,0.454% (inactive),–
C#C[C@H](N)CCC(=O)O,-0.475% (inactive),–

SMILES,"activity change, negative = inhibition",outcome
Nc1ccn([C@@H]2O[C@@H](CO)[C@@H](O)[C@H]2O)c(=O)n1,3.58% (inactive),–
C[C@@H](/C=C\c1cccc(Oc2ccc(F)cc2)c1)N(O)C(N)=O,-4.6% (inactive),–
Cc1ccccc1N1CCN(S(=O)(=O)C[C@@]23CC[C@H](C[C@H]2NC(=O)[C@@H](N)CCS(C)(=O)=O)C3(C)C)CC1,2.63% (inactive),–
CN(C)[C@@H]1C(=O)C(C(N)=O)=C(O)[C@]2(O)C(=O)C3=C(O)c4c(O)ccc(Cl)c4[C@H](O)[C@H]3C[C@@H]12,-7.73% (inactive),–
COc1ccc(CCN(C)CCC[C@@](C#N)(c2ccc(OC)c(OC)c2)C(C)C)cc1OC,-0.704% (inactive),–
N[C@H](Cc1ccc(F)cc1)C(=O)O,-1.08% (inactive),–
CN(C)CC[C@H](c1ccc(Br)cc1)c1ccccn1,–,inactive
Nc1ncnc2c1nc(Br)n2[C@@H]1O[C@H]2COP(=O)(O)O[C@@H]2[C@H]1O,0.678% (inactive),–
NC(=S)c1ccc[n+]([C@@H]2O[C@@H](COP(=O)([O-])OP(=O)(O)OC[C@@H]3O[C@@H](n4cnc5c(N)ncnc54)[C@@H](OP(=O)(O)O)[C@H]3O)[C@@H](O)[C@H]2O)c1,0.412% (inactive),–
Nc1ncnc2c1ncn2[C@@H]1O[C@@H](COP(=O)(O)OP(=O)(O)OP(=O)(O)OP(=O)(O)OC[C@@H]2O[C@@H](n3cnc4c(N)ncnc43)[C@@H](O)[C@H]2O)[C@H](O)[C@@H]1O,-1.22% (inactive),–
NC(=S)NCCC[C@@H](N)C(=O)O,3.04% (inactive),–
N[C@H](C(=O)O)[C@@H]1C[C@@H]1C(=O)O,-0.713% (inactive),–
N[C@@H](CO)C(=O)O,-0.248% (inactive),–
CC[C@]1(O)C[C@H]2CN(CCc3c([nH]c4ccccc34)[C@](C(=O)OC)(c3cc4c(cc3OC)N(C=O)[C@H]3[C@@](O)(C(=O)OC)[C@H](OC(C)=O)[C@@]5(CC)C=CCN6CC[C@]43[C@H]65)C2)C1,-4.28% (inactive),–
O=C1CC[C@H](N2C(=O)c3ccccc3C2=O)C(=O)N1,0.169% (inactive),–
CCCC[S@@](=N)(=O)CC[C@@H](N)C(=O)O,–,inactive
OC[C@H]1O[C@@H](n2cnc3c(NCCc4ccccc4)ncnc32)[C@H](O)[C@H]1O,1.99% (inactive),–
C[C@]12CC3CC(N)(C1)C[C@@](C)(C3)C2,-2.6% (inactive),–
CN(C)c1ccc(/C=C2/C(=O)Nc3ccccc32)cc1,-11.7% (inactive),–

# Molecular target: Alpha-galactosidase (Coffea arabica) (UniProt Q42656)
# Assay: Counterscreen for Glucocerebrosidase Inhibitors: qHTS Assay for Coffee Bean alpha-Galactosidase at pH 5.9 (AID 998);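 also: plate controls were uninhibited enzyme for no effect and no-enzyme basal signal for full effect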
# Details: coffee bean alpha-galactosidase enzyme assay; series mostly up to 76.9 µM; activity, negative = inhibition: at the top concentration
# How it was run: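 Green coffee bean enzyme (2 nM) with 4-methylumbelliferyl alpha-D-galactopyranoside (80 uM) in 50 mM citric acid, 0.005% Tween-20, pH 5.9, 20 min at room temperature; compounds 0.7 nM–77 uM. Stopped at pH 10, fluorescence Ex365/Em440; Hill-fit AC50.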
SMILES,"activity, negative = inhibition",outcome
O=C(O)C[C@@H]1CCCc2ccccc2[C@H]1O,1.49% (inactive),–
CO[C@]1(C2=NCCN2)COc2ccccc2O1,-2.37% (inactive),–
CCCCCCCCCCCCCCCCCCNC(=O)OC[C@@H](COP(=O)([O-])OCC[n+]1ccsc1)OC,-2.05% (inactive),–
NC[C@](O)(CS(=O)(=O)O)c1ccc(Cl)cc1,-3.19% (inactive),–
CN(C)CCCO[C@H]1[C@H]([C@H](O)CO)O[C@H]2OC(C)(C)O[C@@H]21,1.63% (inactive),–
Fc1ccc(C(c2ccc(F)cc2)N2CCN(C/C=C\c3ccccc3)CC2)cc1,-4.25% (inactive),–
CCCCC#Cc1nc(N)c2ncn([C@@H]3O[C@@H](C(=O)NCC)[C@H](O)[C@@H]3O)c2n1,-0.389% (inactive),–
N[C@H](CCCP(=O)(O)O)C(=O)O,-0.069% (inactive),–
Cc1c(C)c2c(c(C)c1O)CC[C@@](C)(CN1CCN(c3cc(N4CCCC4)nc(N4CCCC4)n3)CC1)O2,-8.49% (inactive),–
Cc1ccccc1CNc1ncnc2c1ncn2[C@@H]1O[C@@H](CO)[C@H](O)[C@@H]1O,3.64% (inactive),–
C[C@@H]1C(=O)N(C)C(=O)c2nc[nH]c21,-0.52% (inactive),–
COc1ccccc1N1CCN(CCCCNS(=O)(=O)c2cccc3c(N(C)C)cccc23)CC1,-7.55% (inactive),–
Nc1nc2c(nc(Br)n2[C@@H]2O[C@H]3COP(=O)(O)O[C@@H]3[C@H]2O)c(=O)[nH]1,1.21% (inactive),–
CO/N=C(\C(=O)N[C@@H]1C(=O)N2C(C(=O)O)=C(CSc3nc(=O)c(O)nn3C)CS[C@@H]12)c1csc(N)n1,-1.28% (inactive),–
CN(C)C(=O)/N=N\C(=O)N(C)C,3.77% (inactive),–
c1ccc2c(c1)CCC[C@H]2C1=NCCN1,-0.344% (inactive),–
O=S(=O)(NCCNC/C=C\c1ccc(Br)cc1)c1cccc2cnccc12,-2.21% (inactive),–
CC(C)NC[C@H](O)c1ccc(NS(C)(=O)=O)cc1,-0.126% (inactive),–
CCn1cc(C(=O)O)c(=O)c2cc(F)c(N3CCN[C@@H](C)C3)c(F)c21,1.87% (inactive),–
C#C[C@H](N)CCC(=O)O,1.96% (inactive),–

SMILES,"activity, negative = inhibition",outcome
Nc1ccn([C@@H]2O[C@@H](CO)[C@@H](O)[C@H]2O)c(=O)n1,-0.105% (inactive),–
C[C@@H](/C=C\c1cccc(Oc2ccc(F)cc2)c1)N(O)C(N)=O,-1.89% (inactive),–
Cc1ccccc1N1CCN(S(=O)(=O)C[C@@]23CC[C@H](C[C@H]2NC(=O)[C@@H](N)CCS(C)(=O)=O)C3(C)C)CC1,-1.7% (inactive),–
CN(C)[C@@H]1C(=O)C(C(N)=O)=C(O)[C@]2(O)C(=O)C3=C(O)c4c(O)ccc(Cl)c4[C@H](O)[C@H]3C[C@@H]12,-5.76% (inactive),–
COc1ccc(CCN(C)CCC[C@@](C#N)(c2ccc(OC)c(OC)c2)C(C)C)cc1OC,-1.36% (inactive),–
N[C@H](Cc1ccc(F)cc1)C(=O)O,2.27% (inactive),–
CN(C)CC[C@H](c1ccc(Br)cc1)c1ccccn1,–,inactive
Nc1ncnc2c1nc(Br)n2[C@@H]1O[C@H]2COP(=O)(O)O[C@@H]2[C@H]1O,-2.52% (inactive),–
NC(=S)c1ccc[n+]([C@@H]2O[C@@H](COP(=O)([O-])OP(=O)(O)OC[C@@H]3O[C@@H](n4cnc5c(N)ncnc54)[C@@H](OP(=O)(O)O)[C@H]3O)[C@@H](O)[C@H]2O)c1,0.0178% (inactive),–
Nc1ncnc2c1ncn2[C@@H]1O[C@@H](COP(=O)(O)OP(=O)(O)OP(=O)(O)OP(=O)(O)OC[C@@H]2O[C@@H](n3cnc4c(N)ncnc43)[C@@H](O)[C@H]2O)[C@H](O)[C@@H]1O,-2.17% (inactive),–
NC(=S)NCCC[C@@H](N)C(=O)O,0.766% (inactive),–
N[C@H](C(=O)O)[C@@H]1C[C@@H]1C(=O)O,1.78% (inactive),–
N[C@@H](CO)C(=O)O,1.41% (inactive),–
CC[C@]1(O)C[C@H]2CN(CCc3c([nH]c4ccccc34)[C@](C(=O)OC)(c3cc4c(cc3OC)N(C=O)[C@H]3[C@@](O)(C(=O)OC)[C@H](OC(C)=O)[C@@]5(CC)C=CCN6CC[C@]43[C@H]65)C2)C1,-8.01% (inactive),–
O=C1CC[C@H](N2C(=O)c3ccccc3C2=O)C(=O)N1,0.0926% (inactive),–
CCCC[S@@](=N)(=O)CC[C@@H](N)C(=O)O,–,inactive
OC[C@H]1O[C@@H](n2cnc3c(NCCc4ccccc4)ncnc32)[C@H](O)[C@H]1O,1.26% (inactive),–
C[C@]12CC3CC(N)(C1)C[C@@](C)(C3)C2,2.16% (inactive),–
CN(C)c1ccc(/C=C2/C(=O)Nc3ccccc32)cc1,-11.5% (inactive),–
